Experimental findings from a collection of fitness landscapes (doi:10.1126/science.1257360) are described below.

Whole data set: some 140,000 sequences, median “enrichment ratio after two sorts for PhoP signalling” near 0, cut for the highest 2% near 11. The full list was thinned out, with the highest values kept by preference. Bounds are passed on as bounds.

The chains are these.
B1: PhoQ; a variant is named by its letters at X, in order, P23837 (parent)
chain: MKKLLRLFFPLSLRVRFLLATAAVVLVLSLAYGMVALIGYSVSFDKTTFRLLRGESNLFYTLAKWENNKLHVELPENIDKQSPTMTLIYDENGQLLWAQRDVPWLMKMIQPDWLKSNGFHEIEADVNDTSLLLSGDHSIQQQLQEVREDDDDAEMTHSVAVNVYPATSRMPKLTIVVVDTIPVELKSSYMVWSWFIYVLSANLLLVIPLLWVAAWWSLRPIEALAKEVRELEEHNRELLNPATTRELTSLVRNLNRLLKSERERYDKYRTTLTDLTHSLKTPLXXLQXXLRSLRSEKMSVSDAEPVMLEQISRISQQIGYYLHRASMRGGTLLSRELHPVAPLLDNLTSALNKVYQRKGVNISLDISPEISFVGEQNDFVEVMGNVLDNACKYCLEFVEISARQTDEHLYIVVEDDGPGIPLSKREVIFDRGQRVDTLRPGQGVGLAVAREITEQYEGKIVAGESMLGGARMEVIFGRQHSAPKDE

Variants of B1 are the subject of the assay. Nature of the assay: enrichment ratio after two sorts for PhoP signalling (ratio (wild type AVST 3.29)); higher = more functional. The note with it: with PhoP (E. coli).
As to LTAQ, the enrichment ratio is at most 0.25.

For the variant FDAQ, the enrichment ratio is at most 0.25.

As to TDAQ, the enrichment ratio worked out at 13.4.

As to TSAQ, the enrichment ratio came to 19.6.

Consider KSAQ, for which the enrichment ratio is at most 0.25.

For EETH, the enrichment ratio is at most 0.25.

As for DEAP, the enrichment ratio is at most 0.25.

Take LAGN: the enrichment ratio is at most 0.25.

For the variant GGLE, the enrichment ratio is at most 0.25.

Regarding MLEW, the enrichment ratio is at most 0.25.

In the case of TEHL, the enrichment ratio is 12.5.

As to TEHY, the enrichment ratio was 11.4.

In the case of TEHF, the enrichment ratio amounted to 3.55.

Take NEHL: the enrichment ratio was at most 0.25.

On to TEHP, for which the enrichment ratio is at most 0.25.

Consider TEHS, for which the enrichment ratio was found to be 18.1.

Turning to NEHS, the enrichment ratio is at most 0.25.

In the case of TEHI, the enrichment ratio was 14.2.

With YYHL, the enrichment ratio is at most 0.25.

For YYHY, the enrichment ratio is at most 0.25.

For NEHY, the enrichment ratio is at most 0.25.

For the variant YYHS, the enrichment ratio is at most 0.25.

On to PQEA, for which the enrichment ratio is at most 0.25.

For the variant YVFQ, the enrichment ratio is at most 0.25.

For the variant IQHV, the enrichment ratio was at most 0.25.

Turning to PPCA, the enrichment ratio is at most 0.25.

Regarding ETDW, the enrichment ratio is at most 0.25.

On to MLTM, for which the enrichment ratio is 4.75.

With TNCL, the enrichment ratio was 0.276.

In the case of TNTM, the enrichment ratio stood at 31.2.

Turning to MNWM, the enrichment ratio was found to be 4.81.

As to MNTS, the enrichment ratio was at most 0.25.

For TNRM, the enrichment ratio was at most 0.25.

As to MNTM, the enrichment ratio worked out at 18.9.

As for MNTI, the enrichment ratio was 13.1.

As for MNTC, the enrichment ratio was at most 0.25.

With KHVC, the enrichment ratio is at most 0.25.

As for QGRV, the enrichment ratio was at most 0.25.

For the variant HNCH, the enrichment ratio was at most 0.25.

Consider VGDV, for which the enrichment ratio is at most 0.25.

For the variant NEGH, the enrichment ratio was at most 0.25.

SGMQ: the enrichment ratio turned out to be 15.4.

As to SGHP, the enrichment ratio is at most 0.25.

For SGGK, the enrichment ratio is at most 0.25.

Take SGGA: the enrichment ratio was found to be 8.12.

For the variant SGGQ, the enrichment ratio is 14.9.

As for SGDS, the enrichment ratio was at most 0.25.

For the variant SRIQ, the enrichment ratio is at most 0.25.

As to SGIE, the enrichment ratio was at most 0.25.

On to SGIQ, for which the enrichment ratio was 11.9.

Consider SGKA, for which the enrichment ratio was at most 0.25.

With TGMQ, the enrichment ratio is at most 0.25.

For SGSQ, the enrichment ratio stood at 12.9.

As to AGYL, the enrichment ratio stood at 4.28.

For the variant QKLN, the enrichment ratio was at most 0.25.

For QYFC, the enrichment ratio is at most 0.25.

Consider SGFQ, for which the enrichment ratio was determined as 2.13.

Turning to EDPV, the enrichment ratio is at most 0.25.

With PQAT, the enrichment ratio was at most 0.25.

Consider VRML, for which the enrichment ratio was at most 0.25.

For the variant MAKL, the enrichment ratio is at most 0.25.

On to MAML, for which the enrichment ratio was determined as 25.7.

On to HKML, for which the enrichment ratio is at most 0.25.

In the case of MEML, the enrichment ratio was found to be 12.

As to FAML, the enrichment ratio turned out to be 6.33.

As to NRML, the enrichment ratio was at most 0.25.

In the case of TEML, the enrichment ratio is 28.6.

Consider MKML, for which the enrichment ratio was at most 0.25.

Consider TKML, for which the enrichment ratio stood at 19.2.

PTML: the enrichment ratio is at most 0.25.

Take VKML: the enrichment ratio is at most 0.25.

SWHC: the enrichment ratio was at most 0.25.

For the variant WHRD, the enrichment ratio is at most 0.25.

In the case of PISS, the enrichment ratio was at most 0.25.

With LFSF, the enrichment ratio was at most 0.25.

For the variant RFYN, the enrichment ratio was at most 0.25.

On to DIQW, for which the enrichment ratio was at most 0.25.

As to IIYH, the enrichment ratio is at most 0.25.

Consider MIML, for which the enrichment ratio came to 14.

Consider MIWL, for which the enrichment ratio was found to be 3.25.

As to MCML, the enrichment ratio is 17.5.

With MTML, the enrichment ratio was 4.85.

As for MMML, the enrichment ratio was at most 0.25.

Regarding MIRL, the enrichment ratio is at most 0.25.

For KEPP, the enrichment ratio is at most 0.25.

For HSFC, the enrichment ratio is at most 0.25.

Regarding TLKM, the enrichment ratio was at most 0.25.

In the case of CNFF, the enrichment ratio was at most 0.25.

Consider QNDV, for which the enrichment ratio was at most 0.25.

For the variant MGDH, the enrichment ratio was at most 0.25.

Regarding MGTA, the enrichment ratio is at most 0.25.

Turning to HFMM, the enrichment ratio was at most 0.25.

With MGMM, the enrichment ratio was determined as 37.6.

For MGTS, the enrichment ratio is at most 0.25.

As to MGTM, the enrichment ratio is 13.6.

On to MFMM, for which the enrichment ratio was at most 0.25.

On to MGTI, for which the enrichment ratio came out at 12.5.

For the variant MGAM, the enrichment ratio came to 14.1.

In the case of MGTH, the enrichment ratio is at most 0.25.

In the case of MGCK, the enrichment ratio was 3.89.

For the variant MGTC, the enrichment ratio came out at 0.695.

For HMRE, the enrichment ratio was at most 0.25.

With WQTY, the enrichment ratio was at most 0.25.

Take YKIG: the enrichment ratio is at most 0.25.

For VGNS, the enrichment ratio was at most 0.25.

HWDL: the enrichment ratio was at most 0.25.

For SSRL, the enrichment ratio was at most 0.25.

For YEQT, the enrichment ratio is at most 0.25.

On to LCHM, for which the enrichment ratio was at most 0.25.

Consider MVGN, for which the enrichment ratio was found to be 10.6.

For IKTK, the enrichment ratio is at most 0.25.

With MGDM, the enrichment ratio was at most 0.25.

As to MGGM, the enrichment ratio is 9.49.

For MGWM, the enrichment ratio is 21.

As for LLTF, the enrichment ratio was at most 0.25.

Consider SRTF, for which the enrichment ratio was at most 0.25.

Turning to SLTF, the enrichment ratio was determined as 12.2.

Take KATF: the enrichment ratio is at most 0.25.

Regarding SSTF, the enrichment ratio was determined as 7.3.

Regarding SITF, the enrichment ratio was 11.8.

Take LNTF: the enrichment ratio is at most 0.25.

Turning to SATF, the enrichment ratio was 11.2.

In the case of SNTF, the enrichment ratio came out at 12.1.

Regarding WLTF, the enrichment ratio is at most 0.25.

For the variant KYTF, the enrichment ratio is at most 0.25.

Consider NATF, for which the enrichment ratio was at most 0.25.

For LNWL, the enrichment ratio is at most 0.25.

For the variant ERPG, the enrichment ratio was at most 0.25.

Regarding NYCA, the enrichment ratio was at most 0.25.

As to IDCL, the enrichment ratio was at most 0.25.

With VING, the enrichment ratio was at most 0.25.

Consider WSTV, for which the enrichment ratio is at most 0.25.

Consider SPQL, for which the enrichment ratio was at most 0.25.

With KSQL, the enrichment ratio was at most 0.25.

Regarding DWQL, the enrichment ratio was at most 0.25.

For TSQL, the enrichment ratio was determined as 14.

For the variant TVQL, the enrichment ratio is 16.7.

In the case of MMQL, the enrichment ratio was at most 0.25.

Turning to LAQL, the enrichment ratio is at most 0.25.

As for NVQL, the enrichment ratio was at most 0.25.

TQQL: the enrichment ratio stood at 11.6.

NMQL: the enrichment ratio is at most 0.25.

With HAQL, the enrichment ratio is at most 0.25.

TMQL: the enrichment ratio was 12.8.

Take NGLW: the enrichment ratio was at most 0.25.

For the variant YAWN, the enrichment ratio is at most 0.25.

QRCA: the enrichment ratio is at most 0.25.

FANK: the enrichment ratio is at most 0.25.

Regarding PWMR, the enrichment ratio was at most 0.25.

Consider YMPP, for which the enrichment ratio was at most 0.25.

Regarding PLMP, the enrichment ratio was at most 0.25.

FLRE: the enrichment ratio was at most 0.25.

With MFVW, the enrichment ratio was at most 0.25.
